Test results published in publication PMC9838217, “Structure of SALL4 zinc finger domain reveals link between AT-rich DNA binding and Okihiro syndrome”.
Substitutions are numbered along the chain they refer to.

Target: T1, SALL4 ZFC4 WT (HT-SELEX) (Mus musculus, UniProt Q8BX22 870-940)
T1 sequence: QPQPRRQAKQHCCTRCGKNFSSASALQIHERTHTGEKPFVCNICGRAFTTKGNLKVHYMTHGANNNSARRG
Assay: HT-SELEX; high values mean tight binding
Settings: protein: recombinant; vector His6-GST; dsDNA, one strand shown
Summary of the method: (§1)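 Purified recombinant mouse SALL4 zinc finger cluster 4 (residues 870–940, 1 µg) and library DNA (1.5 µg first cycle, 200 ng later) were incubated for 10 min at room temperature in 100 µl of 10 mM Tris–HCl pH 7.5, 50 mM NaCl, poly(dI-dC) and DTT. After Ni2+ bead capture and up to 6 triplicate cycles of selection, DNA was MiSeq-sequenced and scanned for 6-mers. Binding signal is the fold change in each canonical k-mer's read fraction relative to the initial random library.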

In order of falling binding signal:
1. AATATG  2.8 ± 0.213 fold-change vs cycle 0
2. AAGATA  2.25 ± 0.105 fold-change vs cycle 0
3. AGAAAA  1.83 ± 0.0887 fold-change vs cycle 0
4. ATTTAG  1.79 ± 0.0993 fold-change vs cycle 0
5. GTTTTA  1.65 ± 0.0877 fold-change vs cycle 0
6. ATAACC  1.63 ± 0.137 fold-change vs cycle 0
7. GTCATA  1.45 ± 0.0661 fold-change vs cycle 0
8. ACTAAG  1.42 ± 0.0426 fold-change vs cycle 0
9. CTGATA  1.39 ± 0.0802 fold-change vs cycle 0
10. ATCTAC  1.31 ± 0.0255 fold-change vs cycle 0
11. AATAGG  1.27 ± 0.0647 fold-change vs cycle 0
12. CAATAC  1.22 ± 0.0144 fold-change vs cycle 0
13. CAACTA  1.19 ± 0.0469 fold-change vs cycle 0
14. GCTATA  1.13 ± 0.0575 fold-change vs cycle 0
15. CAATTG  1.09 ± 0.0289 fold-change vs cycle 0
16. GAACTC  0.875 ± 0.0352 fold-change vs cycle 0
17. AGTAGG  0.864 ± 0.0537 fold-change vs cycle 0
18. GTGAGA  0.859 ± 0.0299 fold-change vs cycle 0
19. CATCCA  0.851 ± 0.0432 fold-change vs cycle 0
20. ACCATG  0.8385 ± 0.0023 fold-change vs cycle 0
21. ACTACC  0.799 ± 0.0371 fold-change vs cycle 0
22. CTGTTC  0.771 ± 0.0432 fold-change vs cycle 0
23. GGAACA  0.762 ± 0.0355 fold-change vs cycle 0
24. CAGAAC  0.725 ± 0.0111 fold-change vs cycle 0
25. CGTACA  0.639 ± 0.0345 fold-change vs cycle 0
26. AACACG  0.6337 ± 0.00219 fold-change vs cycle 0
27. GACCAA  0.62 ± 0.021 fold-change vs cycle 0
28. GCACTA  0.57 ± 0.0256 fold-change vs cycle 0
29. GCGTTA  0.54 ± 0.0741 fold-change vs cycle 0
30. GGGTGA  0.483 ± 0.00743 fold-change vs cycle 0
31. CCTCAC  0.47 ± 0.0318 fold-change vs cycle 0
32. CAGTCC  0.44 ± 0.0267 fold-change vs cycle 0
33. ACCTCG  0.423 ± 0.0256 fold-change vs cycle 0
34. ACCCGT  0.418 ± 0.0141 fold-change vs cycle 0
35. CATCGG  0.364 ± 0.0112 fold-change vs cycle 0
36. CAGCTC  0.332 ± 0.0301 fold-change vs cycle 0
37. GGCTAC  0.316 ± 0.0371 fold-change vs cycle 0
38. AGGCTC  0.313 ± 0.0334 fold-change vs cycle 0
39. AGGTCG  0.312 ± 0.0215 fold-change vs cycle 0
40. AGGCAG  0.306 ± 0.00652 fold-change vs cycle 0

Target: T2, SALL4 ZFC4 R900W (HT-SELEX) (Mus musculus, UniProt Q8BX22 870-940, R900W)
T2 sequence: T1 sequence with R31W
Assay: HT-SELEX; high values mean tight binding
Settings: protein: recombinant; vector His6-GST; dsDNA, one strand shown
Summary of the method: as §1

In order of rising binding signal:
1. GGCTAC  0.356 ± 0.0124 fold-change vs cycle 0
2. AGGCAG  0.366 ± 0.0295 fold-change vs cycle 0
3. AGGTCG  0.372 ± 0.0129 fold-change vs cycle 0
4. CAGCTC  0.394 ± 0.00722 fold-change vs cycle 0
5. AGGCTC  0.399 ± 0.014 fold-change vs cycle 0
6. CATCGG  0.442 ± 0.0135 fold-change vs cycle 0
7. ACCTCG  0.498 ± 0.00774 fold-change vs cycle 0
8. ACCCGT  0.5 ± 0.0199 fold-change vs cycle 0
9. GGGTGA  0.541 ± 0.0302 fold-change vs cycle 0
10. CAGTCC  0.544 ± 0.0287 fold-change vs cycle 0
11. CCTCAC  0.561 ± 0.0275 fold-change vs cycle 0
12. GCGTTA  0.582 ± 0.053 fold-change vs cycle 0
13. GCACTA  0.649 ± 0.0265 fold-change vs cycle 0
14. CGTACA  0.729 ± 0.0226 fold-change vs cycle 0
15. GACCAA  0.733 ± 0.0369 fold-change vs cycle 0
16. AACACG  0.737 ± 0.0205 fold-change vs cycle 0
17. CAGAAC  0.847 ± 0.0358 fold-change vs cycle 0
18. GGAACA  0.882 ± 0.0371 fold-change vs cycle 0
19. CTGTTC  0.893 ± 0.0123 fold-change vs cycle 0
20. ACCATG  0.925 ± 0.0262 fold-change vs cycle 0
21. CATCCA  0.934 ± 0.0343 fold-change vs cycle 0
22. ACTACC  0.948 ± 0.0381 fold-change vs cycle 0
23. GTGAGA  0.971 ± 0.0233 fold-change vs cycle 0
24. AGTAGG  0.972 ± 0.0557 fold-change vs cycle 0
25. GAACTC  1.03 ± 0.0309 fold-change vs cycle 0
26. GCTATA  1.11 ± 0.0825 fold-change vs cycle 0
27. CAATTG  1.247 ± 0.0104 fold-change vs cycle 0
28. CAATAC  1.3 ± 0.0388 fold-change vs cycle 0
29. CAACTA  1.31 ± 0.0705 fold-change vs cycle 0
30. GTCATA  1.36 ± 0.05 fold-change vs cycle 0
31. AATAGG  1.39 ± 0.0729 fold-change vs cycle 0
32. ATCTAC  1.41 ± 0.0427 fold-change vs cycle 0
33. CTGATA  1.44 ± 0.0817 fold-change vs cycle 0
34. ATAACC  1.47 ± 0.11 fold-change vs cycle 0
35. ACTAAG  1.61 ± 0.0315 fold-change vs cycle 0
36. GTTTTA  1.66 ± 0.0685 fold-change vs cycle 0
37. ATTTAG  1.83 ± 0.0928 fold-change vs cycle 0
38. AATATG  1.83 ± 0.0804 fold-change vs cycle 0
39. AGAAAA  1.85 ± 0.0773 fold-change vs cycle 0
40. AAGATA  2.22 ± 0.148 fold-change vs cycle 0

Target: T3, SALL4 ZFC4 G921D (HT-SELEX) (Mus musculus, UniProt Q8BX22 870-940, G921D)
T3 sequence: T1 sequence with G52D
Assay: HT-SELEX; high values mean tight binding
Settings: protein: recombinant; vector His6-GST; dsDNA, one strand shown
Summary of the method: as §1

In order of rising binding signal:
1. AGGCAG  0.484 ± 0.0834 fold-change vs cycle 0
2. GGCTAC  0.493 ± 0.0659 fold-change vs cycle 0
3. AGGTCG  0.511 ± 0.0677 fold-change vs cycle 0
4. CAGCTC  0.526 ± 0.0361 fold-change vs cycle 0
5. AGGCTC  0.546 ± 0.0493 fold-change vs cycle 0
6. CATCGG  0.568 ± 0.0586 fold-change vs cycle 0
7. ACCCGT  0.577 ± 0.0315 fold-change vs cycle 0
8. ACCTCG  0.604 ± 0.0431 fold-change vs cycle 0
9. CAGTCC  0.63 ± 0.0382 fold-change vs cycle 0
10. GGGTGA  0.632 ± 0.0295 fold-change vs cycle 0
11. CCTCAC  0.658 ± 0.0448 fold-change vs cycle 0
12. GCGTTA  0.668 ± 0.0435 fold-change vs cycle 0
13. GCACTA  0.725 ± 0.019 fold-change vs cycle 0
14. CGTACA  0.802 ± 0.0376 fold-change vs cycle 0
15. AACACG  0.823 ± 0.0377 fold-change vs cycle 0
16. GACCAA  0.845 ± 0.0391 fold-change vs cycle 0
17. CAGAAC  0.863 ± 0.0478 fold-change vs cycle 0
18. GGAACA  0.956 ± 0.0475 fold-change vs cycle 0
19. CTGTTC  0.959 ± 0.0166 fold-change vs cycle 0
20. ACTACC  0.968 ± 0.0334 fold-change vs cycle 0
21. CATCCA  0.974 ± 0.0408 fold-change vs cycle 0
22. GTGAGA  0.986 ± 0.0119 fold-change vs cycle 0
23. AGTAGG  0.989 ± 0.0263 fold-change vs cycle 0
24. ACCATG  0.997 ± 0.0244 fold-change vs cycle 0
25. GAACTC  1.04 ± 0.0772 fold-change vs cycle 0
26. GCTATA  1.15 ± 0.0714 fold-change vs cycle 0
27. CAATTG  1.28 ± 0.0217 fold-change vs cycle 0
28. CAATAC  1.29 ± 0.0522 fold-change vs cycle 0
29. CAACTA  1.29 ± 0.0584 fold-change vs cycle 0
30. AATAGG  1.32 ± 0.0667 fold-change vs cycle 0
31. GTCATA  1.34 ± 0.0974 fold-change vs cycle 0
32. CTGATA  1.36 ± 0.068 fold-change vs cycle 0
33. ATCTAC  1.38 ± 0.0966 fold-change vs cycle 0
34. ATAACC  1.38 ± 0.107 fold-change vs cycle 0
35. ACTAAG  1.45 ± 0.0661 fold-change vs cycle 0
36. GTTTTA  1.54 ± 0.113 fold-change vs cycle 0
37. AGAAAA  1.63 ± 0.11 fold-change vs cycle 0
38. ATTTAG  1.64 ± 0.15 fold-change vs cycle 0
39. AATATG  1.66 ± 0.102 fold-change vs cycle 0
40. AAGATA  1.9 ± 0.223 fold-change vs cycle 0
